# This is a sample that favours compounds with a hit; in the whole collection about 10% have one here.
# BAZ2B block = qHTS Assay for Inhibitors of BAZ2B; AID 504333, 2011; Potency, µM (top dose mostly 114 µM), usual class: inhibitors; 360,000 tested, 4.4% active; Bromodomain adjacent to zinc finger domain protein 2B (Homo sapiens), Q9UIF8; AlphaScreen BAZ2B-H3K14Ac peptide displacement; note: nearly all actives have a fitted effect of over 60% in size
#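 Protein-peptide AlphaScreen: BAZ2B 50 nM, b-H3K14Ac 50 nM, 1x PBS pH 7.4 + 0.01% Tween-20. Preincubation 30 min RT; cpd 30 min RT (top 110 uM); beads 20 min RT, light-protected.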
# JMJD2A Tudor = qHTS Assay for Inhibitors of JMJD2A-Tudor Domain. AID 504339, 2011. Potency, µM (top dose mostly 114 µM), actives largely listed as inhibitors. AlphaScreen JMJD2A-Tudor / H3K4me3 peptide binding. Lysine-specific demethylase 4A (Homo sapiens), O75164. 390,000 tested, 4.4% active; note: nearly all actives have a fitted effect of over 50% in size
# HP1b chromo inh = HTS for Inhibitors of HP1-beta Chromodomain Interactions with Methylated Histone Tails | Chromobox protein homolog 1 (Homo sapiens), P83916 | Potency, µM (top dose mostly 114 µM), most hits filed as inhibitors | 390,000 tested, 0.56% active | AlphaScreen HP1-beta / biotin-H3K9me3 peptide binding | AID 540317, 2011; note: nearly all actives have a fitted effect of over 70% in size
# Target sequence (P83916 whole entry, looked up): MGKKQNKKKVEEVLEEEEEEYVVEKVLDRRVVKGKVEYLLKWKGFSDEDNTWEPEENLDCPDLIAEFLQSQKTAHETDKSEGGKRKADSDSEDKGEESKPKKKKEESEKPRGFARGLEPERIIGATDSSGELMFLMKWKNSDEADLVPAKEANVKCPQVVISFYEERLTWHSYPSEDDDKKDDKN
#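 Compound inhibition of the preformed complex between 50 nM HP1-beta and 50 nM biotinylated H3K9me3 peptide was read by AlphaScreen. Buffer was PBS pH 7.4 with 0.01% Tween-20. Incubations ran 30 min at room temperature, with 10 ug/mL donor/acceptor beads.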
# G9a inh = qHTS Assay for Inhibitors of Histone Lysine Methyltransferase G9a. Histone-lysine N-methyltransferase EHMT2 (Homo sapiens), Q96KQ7. Potency, µM (doses to about 102 µM), hits mostly inhibitors. 350,000 tested, 8.8% active. G9a H3K9 monomethylation, AlphaScreen, 2 h; note: nearly all actives have a fitted effect of over 75% in size
# Target sequence (Q96KQ7 913-1193 limits assumed): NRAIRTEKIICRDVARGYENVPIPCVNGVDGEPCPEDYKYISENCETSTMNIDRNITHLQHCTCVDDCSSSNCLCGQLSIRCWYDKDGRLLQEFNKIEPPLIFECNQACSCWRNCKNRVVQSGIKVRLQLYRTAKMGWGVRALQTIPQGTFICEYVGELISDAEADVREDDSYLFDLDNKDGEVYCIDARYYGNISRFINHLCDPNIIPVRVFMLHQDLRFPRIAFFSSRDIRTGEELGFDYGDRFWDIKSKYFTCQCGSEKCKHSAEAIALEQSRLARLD
#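 AlphaScreen read-out: biotin-H3K9 peptide (500 nM) methylation by 20 nM enzyme with 20 uM SAM, 2 h at room temperature after 15 min compound preincubation; anti-monomethyl H3K9 antibody plus donor/acceptor beads, 10 min dark.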
# GLS inh = qHTS for Inhibitors of Glutaminase (GLS) | GLS enzymatic activity, qHTS titration | Potency, µM (top dose mostly 45.5 µM), most hits filed as inhibitors | 410,000 tested, 0.21% active
#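 Read-out is an Amplex red fluorescence increase coupled through glutamate oxidase and HRP, measured before and after 30 min room-temperature incubation. hKGA is in 45 mM KH2PO4 (pH 8.2) with 0.02% Tween-20; glutamine added as 1mM solution.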
# A number is an active result; - = inactive; ? = inconclusive; . = no result shown; [ ] = dose if it differs, or a comment. Calls come from the whole dose curve; as a rule, active = well fitted curve in the direction sought with a large enough effect; inconclusive = small, poorly fitted or top-dose-only effect, or another doubt; inactive = no such curve, though single readings can be large; an effect the other way counts as inactive or inconclusive.
SMILES,BAZ2B block,JMJD2A Tudor,HP1b chromo inh,G9a inh,GLS inh
O=C(CN1C(=O)NC2(CCCCCCC2)C1=O)Nc1ccc(OC(F)F)cc1,.,-,-,.,-
O=C(NCc1cccnc1)c1ccc(Cl)c(S(=O)(=O)Nc2ccccc2C(=O)NCc2cccnc2)c1,?,-,-,45µM,-
S=C(c1ccc(-c2ccccc2)cc1)N1CCOCC1,-,-,-,39.8µM,-
O=C(NC1CCCCC1)c1ccc(CSc2nc3cccnc3n2Cc2ccccc2F)cc1,-,-,-,-,-
O=c1cc(CSc2ccccc2)[nH]c(=S)[nH]1,-,89µM,-,?,?
C=CCN1C(=O)N/C(=C/c2ccc(N3CCOCC3)o2)C1=O,-,.,.,32µM,.
C=CCn1c(C)cc(-c2csc(NCC)n2)c1C,39.8µM,50.1µM,?,15.8µM,?
O=S(=O)(c1cc(Cl)ccc1Cl)N1CCN2CCCC2C1 (stereo unspecified),-,-,-,-,-
O=C(Nc1cccc(C(F)(F)F)c1)c1sc(Cl)nc1C(F)(F)F,-,-,-,-[0.501 µM],-
COCCNC(=O)C1(C)CCN(Cc2ccc3ccccc3c2Br)C1 (stereo unspecified),.,.,.,.,-
N#C/C(=C(/O)CCl)c1nnc2n1CCCCC2,79µM,20µM,-,-,-
Cc1ccc2cc(CCNC(=O)c3ccco3)c(=O)[nH]c2c1,-,-,-,?,-
Cc1ccc(S(=O)(=O)CCN2CCN(c3ccccc3)CC2)cc1,-,-,-,-,-
CCN(CC)C(=O)c1[nH]cnc1C(=O)Nc1ccc(Cl)cc1,50.1µM,-,-,-[0.501 µM],-
S=C1NC(c2ccccc2)=NCN1c1ccccc1,-,-,-,-,-
CCOc1ccc(N)c(SSc2cc(OCC)ccc2N)c1,31.6µM,12.6µM,17.8µM,0.562µM,-
Cc1cc(-c2n[nH]c(=S)n2Cc2ccco2)nn1C,-,6.31µM,-,8.91µM,-
O=C(Cc1ccccc1F)Nc1cc(Cl)ccc1N1CCCC1,-,-,-,45µM,-
Cc1ccc(F)cc1C(=O)N1CCCC(c2cc(C(=O)Nc3ccccc3)no2)C1 (stereo unspecified),.,.,.,.,-
CCCCCNc1nc(N2CCCC2)c2c(c1C#N)CCN(C)C2,?,56µM,-,50µM,-
COc1ccc2nc3cccc(OC)c3nc2c1,?,-,-,22µM,-
OCC[C@H]1C[C@H](O)[C@@H](O)[C@@]2(CCc3ccccc3O2)O1,-,-,-,?,-
Cc1ccc(C(=O)Nc2ccc(O)cc2C(=O)O)cc1C,79.4µM,?,-,?,-
CC(OC(=O)c1ccc(O)cc1)C(=O)Nc1ccc(Oc2ccccc2)cc1 (stereo unspecified),.,-,-,.,-
CCOc1c(OC(C)=O)ccc(/C=C2\N=C(SCC)SC2=O)c1[N+](=O)[O-],45µM,79µM,14µM,.,-
SMILES,BAZ2B block,JMJD2A Tudor,HP1b chromo inh,G9a inh,GLS inh
Cc1ccc(NN=C2c3ccccc3-c3ccccc32)cc1,?,56µM,?,8.9µM,-
CC1=C(/C=C/C(=C/C=C/C(C)=C/C(=O)O)c2ccc(C)cc2)C(C)(C)CCC1,.,.,.,22µM,.
C/C(=N\NC(=O)c1c(C)nc2ccccn12)c1ccc(O)cc1O,1.8µM,-,-,-,-
O=C(CSc1nnc(-c2ccncc2)n1Cc1ccco1)Nc1ccccc1Cl,-,?,-,?,-
Cc1ccc(-c2ccc(CCC(=O)O)n2CC(=O)O)cc1,?,?,-,-[12.7 µM],?
NS(=O)(=O)c1cccc(NC(=S)NCc2ccccc2)c1,-,-,-,?,-
CCC(/C=C1\Sc2ccc(OC)cc2N1CCO)=C\c1sc2ccc(OC)cc2[n+]1CCO,13µM,22µM,40µM,11µM,-
O=C(CN1C(=O)/C(=C2\SC(=S)N(C3CCS(=O)(=O)C3)C2=O)c2ccccc21)Nc1ccccc1 (stereo unspecified),-,-,-,25µM,-
O=C(N/N=C/c1ccncc1)C12CC3CC(CC(C3)C1)C2,-,-,-,-[12.7 µM],-
C/C(=N\NC(=S)Nc1cc(S(=O)(=O)N2CCOCC2)ccc1Cl)c1ccc(N2CCOCC2)cc1,-,-,-,32µM,-
CCc1ccc2[nH]c(=O)c(C(c3nnnn3CCOC)N3CCN(c4ccc(F)cc4)CC3)cc2c1 (stereo unspecified),?,-[11.4 µM],-,?,-
CCC(=O)Nc1ccc(N2CCCCC2)c(C(=O)Nc2ccc(OC)cc2)c1,-,?,-,-,-
Cc1cccc(C(=O)NC(=S)N2CCN(C)CC2)c1,-,-,-,79.4µM,-
COc1ccc(-n2nc(C(=O)N3CCN(c4cccc(C)c4)C(C)C3)c3c4ccccc4n(C)c3c2=O)cc1 (stereo unspecified),.,-,-,-,-
O=C(Nc1cc(S(=O)(=O)N2CCOCC2)ccc1O)c1ccc(NS(=O)(=O)c2ccc(Cl)s2)cc1,-,-,-,?,-
Cc1ccc(/C=C/C(=O)N2CCN(Cc3ccccc3)CC2)o1,?,-,-,4µM,-
NC(=O)c1ccc(N2CCN(c3ccccc3O)CC2)c([N+](=O)[O-])c1,?,-,-,?,11µM
Nn1c(SCC(=O)Nc2ccc3c(c2)OCCO3)nnc1-c1cccnc1,-,-,-,-,-
CC(C)C(=O)NC(=S)Nc1ccccc1C(=O)Nc1ccccc1,-,-,-,-,-
CN1C(=O)/C(=C\C=C2/CCCN2C)N(C)C1=S,-,-,-,18µM,-
COc1cccc(CNC(=O)Cn2ncn3cccc3c2=O)c1OC,-,-,-,-,-
CCOC(=O)N1CCN(c2c(Nc3ccc4c(c3)OCCO4)c(=O)c2=O)CC1,-,-,-,?,-
Cc1cc(N(C)N)nc(NC(=O)NS(=O)(=O)c2ccccc2Cl)n1,28µM,28µM,-,-,-
O=C1c2ccccc2NC(c2cn[nH]c2-c2ccccc2)N1O (stereo unspecified),-,-,-,?,-
COc1ccc(OC)c(C(C[N+](=O)[O-])c2c(C)cc3ccccn23)c1 (stereo unspecified),?,?,?,45µM,-
